Data from PubChem BioAssay AID504692 (The Scripps Research Institute Molecular Screening Center, 2011).
Out of some 340,000 compounds screened, about 2,000 (0.59%) were called active. This is one part of a sample in which actives are shown more often than they occur. Cut-off read from the data, not from the text of the source: active = activation mostly above about 9.5% (no sharp cut-off); inactive = mostly below about 7.6%.

These compounds were tested against 5-hydroxytryptamine receptor 5A (Homo sapiens) (UniProt P47898) (assay: HTR5A agonists in luminescence cell assay, primary screen, counter-screen for OPRM1-OPRD1 heterodimer agonist project, full-deck HTS (AID 504692;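 note: 0% = cells with vehicle only and 100% = reference agonist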)). Details: cell-based, at 9.3 µM, stronger effect = higher value.
Sequence of 5-hydroxytryptamine receptor 5A (Homo sapiens) (P47898 whole entry, looked up): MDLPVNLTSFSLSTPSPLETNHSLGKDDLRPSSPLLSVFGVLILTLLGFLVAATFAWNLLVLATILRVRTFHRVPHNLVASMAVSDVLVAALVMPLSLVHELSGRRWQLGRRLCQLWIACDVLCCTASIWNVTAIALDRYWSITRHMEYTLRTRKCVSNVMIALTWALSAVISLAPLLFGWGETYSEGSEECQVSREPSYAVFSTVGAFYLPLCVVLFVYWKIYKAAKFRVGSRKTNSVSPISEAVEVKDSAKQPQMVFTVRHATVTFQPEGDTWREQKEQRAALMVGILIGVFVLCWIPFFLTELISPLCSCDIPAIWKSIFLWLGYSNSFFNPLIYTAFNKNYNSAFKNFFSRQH
For `CCN(C(=O)CSc1nnc(-c2ccncc2)o1)c1ccccc1`, the activation was -1.64% (inactive).
`O=C(CNCc1ccco1)Nc1cc(S(=O)(=O)N2CCOCC2)ccc1N1CCCC1` was tested, and the activation was 16.7% (active).
With `COc1ccccc1NS(=O)(=O)c1ccc(C(=O)N2CCN(c3ccccc3O)CC2)cc1` the activation was -0.27% (inactive).
`CCN(CC)CCNS(=O)(=O)c1ccc(/C=C/C(=O)O)cc1` was tested, and the activation was 6.16% (inactive).
For `Cc1ccc(NC(=O)COc2ccc(/C=C3/NC(=O)NC3=O)cc2)cc1`, the activation was 1.1% (inactive).
With `C/C=C/C(=O)OCC(=O)Nc1ccc(F)cc1Cl` the activation was 6.73% (inactive).
`COc1ccc2[nH]cc(CCN3C(=O)c4ccc(C(=O)O)cc4C3=O)c2c1` was tested, and the activation was 27% (active).
With `Cc1csc2nc(COC(=O)c3cccc(N(C)C)c3)cc(=O)n12` the activation was -1.39% (inactive).
For `COC(=O)c1cc(C)sc1NC(=O)CC1Nc2ccccc2NC1=O` (stereo unspecified), the activation was 2.14% (inactive).
With `Cc1ccc2nc(-c3ccncc3)cc(C(=O)Nc3ccc4c(c3)OCCO4)c2c1` the activation was 12.6% (active).
`CC(=O)N1CCN(S(=O)(=O)c2c(F)cc(F)c(Cl)c2F)CC1` was tested, and the activation was 11.6% (active).
For `CC(=O)N1CCN(S(=O)(=O)c2ccc(C)c([N+](=O)[O-])c2)C1C(C)C` (stereo unspecified), the activation was 0.82% (inactive).
For `CC(=O)c1cccc(NC(=O)C2CCN(C(=O)c3ccccc3Cl)CC2)c1`, the activation was 1.54% (inactive).
With `COC(=O)c1sccc1NC(=O)CSc1ccccc1NS(=O)(=O)c1cc(Cl)ccc1Cl` the activation was 8.27% (inactive).
`CC(C)(C)c1ccc(C(=O)N2CCC(C(=O)N3CCCCC3)CC2)cc1` was tested, and the activation was 5.42% (inactive).
For `CC1(C)C2CCC1(CS(=O)(=O)NCCc1c[nH]c3ccccc13)C(=O)C2` (stereo unspecified), the activation was 41.5% (active).
For `COc1ccc(S(=O)(=O)N2CCC(C(=O)NCCC(=O)NCc3cccc(OC)c3)CC2)cc1`, the activation was -0.19% (inactive).
With `CC(OC(=O)CCc1nc(=O)c2ccccc2n1C)C(=O)NCc1ccc2c(c1)OCO2` (stereo unspecified) the activation was -4.46% (inactive).
In the case of `O=C(CNS(=O)(=O)c1cccc(C(F)(F)F)c1)Nc1ccccc1F`, the activation is reported as -1.06% (inactive).
For `COc1ccc(NC(=O)COC(=O)c2ccc(NS(=O)(=O)/C=C/c3ccccc3)cc2)cc1`, the activation was -1.75% (inactive).
`COc1ccc(CCNS(=O)(=O)c2cccc([N+](=O)[O-])c2)cc1` was tested, and the activation was 9% (inactive).
For `COc1ccc(Br)cc1S(=O)(=O)N1CCN=C1C`, the activation was 2.3% (inactive).
For `Cc1ccc(C(=O)N/C(=C\c2ccco2)C(=O)N2CCSCC2)cc1C`, the activation was 1.54% (inactive).
In the case of `O=C(COc1ccc(-n2cnnn2)cc1)Nc1ccccc1Cl`, the activation is reported as 5.09% (inactive).
With `COCCC(=O)N1CCC(Oc2ccc(C(=O)NCc3ccon3)cc2)CC1` the activation was 1.64% (inactive).
With `Cn1c(=O)[nH]c(=O)c2c1nc(N(CCO)Cc1ccccc1)n2Cc1ccccc1Cl` the activation was -3.62% (inactive).
